Assay results taken from PubChem BioAssay (NCI).
The panel holds about 79,000 compounds, 15% with a hit somewhere; the sample as a whole holds those more often. Activity calls are given as the source filed them. Rule as the data show it: active = growth inhibition above about 70%; inactive = the rest.

Experiments:
[1] = NCI Yeast Anticancer Drug Screen. Data for the rad52 strain (AID 147);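 also: 0% = growth of vehicle-treated control cultures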; conditions: S. cerevisiae rad52 mutant growth inhibition, hits give high values
Procedure, shortened: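 Compounds are applied to a genetically defined yeast strain lacking normal DNA damage repair, and inhibition of growth is expressed relative to cultures given vehicle only.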

[2] = NCI Yeast Anticancer Drug Screen. Data for the wt1 strain (AID 149);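 also: 0% = growth of vehicle-treated wt1 cultures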; conditions: S. cerevisiae wt1 strain (SPY 50644) growth inhibition, hits give high values
Procedure, shortened: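 Vehicle-normalised growth inhibition; strain wt1; compound exposure.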

[3] = NCI Yeast Anticancer Drug Screen. Data for the rad50EPP+ strain (AID 151);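 also: 0% = growth of vehicle-treated control cultures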; conditions: S. cerevisiae rad50 mutant strain, hits give high values
Procedure, shortened: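 Compounds were applied to the rad50EPP+ yeast strain, which bears a defined DNA repair alteration, and growth inhibition was determined relative to vehicle-treated cultures.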

[4] = NCI Yeast Anticancer Drug Screen. Data for the mgt1 strain (AID 153); conditions: S. cerevisiae mgt1 mutant growth inhibition, hits give high values
Procedure, shortened: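 Strain: mgt1 yeast, one of a set carrying defined DNA damage repair or cell cycle control alterations. Compound-treated growth compared with vehicle.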

[5] = NCI Yeast Anticancer Drug Screen. Data for the rad50 strain (AID 155);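 also: 0% = growth of vehicle-only cultures of the same strain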; conditions: S. cerevisiae rad50 strain growth inhibition, hits give high values
Procedure, shortened: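 A DNA repair-deficient yeast mutant serves as the test organism; compound-induced growth inhibition is calculated against vehicle-treated cells.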

[6] = NCI Yeast Anticancer Drug Screen. Data for the mec2-1 strain (AID 157); conditions: S. cerevisiae mec2-1 strain, hits give high values
Procedure, shortened: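 Strain: mec2-1 (DNA repair/cell cycle alteration). Compound exposure, then growth measured; inhibition expressed relative to vehicle.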

[7] = NCI Yeast Anticancer Drug Screen. Data for the rad14 strain (AID 159);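 also: 0% = growth of vehicle-treated control cultures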; conditions: S. cerevisiae rad14 strain growth inhibition, hits give high values
Procedure, shortened: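 Vehicle-treated cultures served as the baseline for growth inhibition of a DNA repair-mutant yeast strain exposed to each compound.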

[8] = NCI Yeast Anticancer Drug Screen. Data for the sgs1 mgt1 strain (AID 161);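 also: 0% = growth of cultures given vehicle only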; conditions: S. cerevisiae sgs1 mgt1 strain, hits give high values
Procedure, shortened: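 Inhibition of yeast growth, normalised to vehicle-treated controls, is reported for a strain bearing genetic alterations in DNA damage repair.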

[9] = NCI Yeast Anticancer Drug Screen. Data for the CLN2oe strain (AID 163);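 also: 0% = growth of vehicle-only control cultures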; conditions: S. cerevisiae CLN2oe strain, hits give high values
Procedure, shortened: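 Growth of a genetically modified yeast strain is measured after compound exposure and compared with cultures given vehicle alone.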

[10] = NCI Yeast Anticancer Drug Screen. Data for the cln2 rad14 strain (AID 165);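 also: 0% = growth equal to vehicle treated cultures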; conditions: S. cerevisiae cln2 rad14 strain, hits give high values
Procedure, shortened: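 Compounds are applied to the cln2 rad14 yeast strain, and growth is then compared with that of vehicle-treated cultures to give inhibition.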

[11] = NCI Yeast Anticancer Drug Screen. Data for the bub3 strain (AID 167); conditions: S. cerevisiae bub3 mutant strain, hits give high values
Procedure, shortened: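 Inhibition values come from growth of compound-treated mutant yeast normalised to vehicle-treated controls.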

[12] = NCI Yeast Anticancer Drug Screen. Data for the wt2 strain (AID 169);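 also: 0% = growth of vehicle-treated yeast cultures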; conditions: S. cerevisiae wt2 strain growth inhibition, hits give high values
Procedure, shortened: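 This strain belongs to a panel of yeast strains with defined genetic alterations in DNA damage repair or cell cycle control. Compounds are applied, and growth inhibition is measured against vehicle-treated cultures.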

[13] = NCI Yeast Anticancer Drug Screen. Data for the sgs1 strain (AID 173);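 also: 0% = growth of vehicle-only control cultures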; conditions: S. cerevisiae sgs1 mutant, hits give high values
Procedure, shortened: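 Growth of a yeast strain bearing a defined genetic alteration is measured after compound treatment. Inhibition is expressed relative to vehicle-only controls.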

[14] = NCI Yeast Anticancer Drug Screen. Data for the rad18 strain (AID 177); conditions: S. cerevisiae rad18 mutant growth inhibition, hits give high values
Procedure, shortened: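 Growth of the mutant yeast strain after compound exposure, normalised to vehicle-only cultures.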

[15] = NCI Yeast Anticancer Drug Screen. Data for the mlh1 strain (AID 171);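 also: 0% = growth of vehicle-treated control cultures of the same strain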; conditions: S. cerevisiae mlh1 strain growth inhibition, hits give high values
Procedure, shortened: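 Growth of the mutant yeast strain after compound exposure, expressed as inhibition relative to vehicle-only controls.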

[16] = NCI Yeast Anticancer Drug Screen. Data for the mlh1 rad18 strain (AID 175); conditions: S. cerevisiae mlh1 rad18 strain growth inhibition, hits give high values
Procedure, shortened: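 Read-out is yeast growth inhibition, calculated against vehicle-only controls. The compound was applied to a strain engineered with DNA damage repair alterations.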

[17] = at 5.0 µM (retest, dose inferred, filed as 0.5)
[18] = at 50.0 µM (retest, dose inferred, filed as 5.0)

Measured: growth inhibition

CCOC(=N)c1ccc(O)c(OC)c1
active: [11]; [18] 83% | [11]; at 50.0 µM 86.6% | [11]; at 100.0 µM 79%
inactive: [1]; at 1.2 µM -1% | [1]; at 3.7 µM 0% | [1]; at 11.0 µM 0% | [1]; at 33.0 µM 0% | [1]; at 100.0 µM -2% | [2]; at 1.2 µM -3% | [2]; at 3.7 µM -2% | [2]; at 11.0 µM -3% | [2]; at 33.0 µM -1% | [2]; at 100.0 µM -3% | [3]; at 1.2 µM -3% | [3]; at 3.7 µM -4% | [3]; at 11.0 µM -6% | [3]; at 33.0 µM -3% | [3]; at 100.0 µM 1% | [4]; at 1.2 µM -2% | [4]; at 3.7 µM -1% | [4]; at 11.0 µM -2% | [4]; at 33.0 µM -2% | [4]; at 100.0 µM -2% | [5]; at 1.2 µM -1% | [5]; at 3.7 µM 16% | [5]; [17] -2% | [5]; at 11.0 µM 11% | [5]; at 33.0 µM -1% | [5]; [18] -4% | [5]; at 50.0 µM 2% | [5]; at 100.0 µM 2% | [6]; at 1.2 µM 0% | [6]; at 3.7 µM 2% | [6]; [17] -42% | [6]; at 11.0 µM 2% | [6]; at 33.0 µM 3% | [6]; [18] -3% | [6]; at 50.0 µM -9% | [6]; at 100.0 µM 2% | [7]; at 1.2 µM -2% | [7]; at 3.7 µM -6% | [7]; at 11.0 µM -19% | [7]; at 33.0 µM -4% | [7]; at 100.0 µM -1% | [8]; [17] 0% | [8]; [18] -4% | [8]; at 50.0 µM -2.6% | [9]; at 1.2 µM -2% | [9]; at 3.7 µM -5% | [9]; at 11.0 µM 1% | [9]; at 33.0 µM -3% | [9]; at 100.0 µM -1% | [10]; [17] 2% | [10]; [18] 0% | [10]; at 50.0 µM -39.2% | [11]; at 1.2 µM 7% | [11]; at 3.7 µM 17% | [11]; [17] 30% | [11]; at 11.0 µM 48% | [11]; at 33.0 µM 66% | [12]; at 1.2 µM -3% | [12]; at 3.7 µM 6% | [12]; at 11.0 µM -3% | [12]; at 33.0 µM -1% | [12]; at 100.0 µM -2% | [13]; at 1.2 µM -3% | [13]; at 3.7 µM -5% | [13]; at 11.0 µM -4% | [13]; at 33.0 µM -3% | [13]; at 100.0 µM 3% | [14]; at 1.2 µM -1% | [14]; at 3.7 µM -3% | [14]; at 11.0 µM -3% | [14]; at 33.0 µM 0% | [14]; at 100.0 µM 14%

CCCCN(CCCC)CCC(O)c1cc2c(Cl)cc(Cl)cc2c2cc(C(F)(F)F)ccc12 (stereo not drawn)
inactive: [1]; at 1.2 µM 1% | [1]; at 3.7 µM 11% | [2]; at 1.2 µM -2% | [2]; at 3.7 µM 0% | [3]; at 1.2 µM 8% | [3]; at 3.7 µM 19% | [4]; at 1.2 µM 27% | [4]; at 3.7 µM 30% | [5]; at 1.2 µM 24% | [5]; at 3.7 µM 16% | [5]; [17] 41% | [6]; at 1.2 µM 10% | [6]; at 3.7 µM 8% | [6]; [17] 53% | [7]; at 1.2 µM 23% | [7]; at 3.7 µM 20% | [8]; [17] 56% | [9]; at 1.2 µM 22% | [9]; at 3.7 µM 20% | [10]; [17] 67% | [11]; at 1.2 µM 10% | [11]; at 3.7 µM 3% | [11]; [17] -17% | [15]; at 1.2 µM 14% | [15]; at 3.7 µM 23% | [13]; at 1.2 µM 18% | [13]; at 3.7 µM 18% | [16]; [17] 62% | [14]; at 1.2 µM 26% | [14]; at 3.7 µM 29%
active: [1]; at 11.0 µM 99% | [1]; at 33.0 µM 98% | [1]; at 100.0 µM 96% | [2]; at 11.0 µM 93% | [2]; at 33.0 µM 98% | [2]; at 100.0 µM 96% | [3]; at 11.0 µM 80% | [3]; at 33.0 µM 98% | [3]; at 100.0 µM 93% | [4]; at 11.0 µM 99% | [4]; at 33.0 µM 99% | [4]; at 100.0 µM 97% | [5]; at 11.0 µM 98% | [5]; at 33.0 µM 98% | [5]; [18] 98% | [5]; at 50.0 µM 87.5% | [5]; at 100.0 µM 95% | [6]; at 11.0 µM 98% | [6]; at 33.0 µM 99% | [6]; [18] 98% | [6]; at 50.0 µM 89.7% | [6]; at 100.0 µM 96% | [7]; at 11.0 µM 98% | [7]; at 33.0 µM 99% | [7]; at 100.0 µM 96% | [8]; [18] 97% | [8]; at 50.0 µM 86.5% | [9]; at 11.0 µM 98% | [9]; at 33.0 µM 99% | [9]; at 100.0 µM 95% | [10]; [18] 96% | [10]; at 50.0 µM 85.5% | [11]; at 11.0 µM 97% | [11]; at 33.0 µM 99% | [11]; [18] 96% | [11]; at 50.0 µM 82.7% | [11]; at 100.0 µM 96% | [15]; at 11.0 µM 98% | [15]; at 33.0 µM 99% | [15]; at 100.0 µM 96% | [13]; at 11.0 µM 99% | [13]; at 33.0 µM 99% | [13]; at 100.0 µM 95% | [16]; [18] 97% | [16]; at 50.0 µM 82.8% | [14]; at 11.0 µM 98% | [14]; at 33.0 µM 99% | [14]; at 100.0 µM 94%
